From ChEMBL document CHEMBL3433997, “St. Jude Leishmania screening dataset” (2016)

Legend:
Type in all cases: functional
[1] = molecular target: Solute carrier family 2, facilitated glucose transporter member 1 (Homo sapiens) (UniProt P11166); experiment: ST_JUDE_LEISH: Cytotoxicity at 2uM final concentration against transgenic Leishmania Mexicana promastigotes LmGLUT1 that are glucose transport deficient and complemented with the human glucose transporter GLUT1. Activity is measured by DNA content using SYBR green in vitro
Solute carrier family 2, facilitated glucose transporter member 1 (Homo sapiens), sequence (P11166 whole entry): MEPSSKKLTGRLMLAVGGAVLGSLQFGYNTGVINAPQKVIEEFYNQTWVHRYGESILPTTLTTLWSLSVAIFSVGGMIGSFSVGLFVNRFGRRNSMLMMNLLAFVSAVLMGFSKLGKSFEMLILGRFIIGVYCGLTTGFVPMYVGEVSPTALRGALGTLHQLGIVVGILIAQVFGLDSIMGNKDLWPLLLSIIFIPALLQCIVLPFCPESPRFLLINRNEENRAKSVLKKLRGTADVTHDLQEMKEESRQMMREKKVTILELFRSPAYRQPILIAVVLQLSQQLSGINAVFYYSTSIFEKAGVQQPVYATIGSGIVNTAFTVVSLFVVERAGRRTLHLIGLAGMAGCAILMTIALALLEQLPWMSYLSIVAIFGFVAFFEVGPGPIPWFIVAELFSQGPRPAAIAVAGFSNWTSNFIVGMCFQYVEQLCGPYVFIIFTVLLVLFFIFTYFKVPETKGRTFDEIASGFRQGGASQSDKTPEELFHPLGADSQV

[2] = molecular target: Hexose transporter 1 (Plasmodium falciparum) (UniProt O97467); experiment: ST_JUDE_LEISH: Cytotoxicity at 2uM final concentration against transgenic Leishmania Mexicana promastigotes LmPfHT that are glucose transport deficient and complemented with the Plasmodium falciparum hexose transporter. Activity is measured by DNA content using SYBR green in vitro
[3] = molecular target: Glucose transporter (Leishmania mexicana) (UniProt O61059); experiment: ST_JUDE_LEISH: Cytotoxicity at 2uM final concentration against transgenic Leishmania Mexicana promastigotes LmGT2 that are glucose transport deficient and complemented with the L. Mexicana glucose transporter 2. Activity is measured by DNA content using SYBR green in vitro

| SMILES | inhibition [1] [%] | inhibition [2] [%] | inhibition [3] [%] |
| --- | --- | --- | --- |
| Cc1ccc(NC(=O)C2CCC2)cc1-c1ccc(C(=O)NCC2CC2)cc1 | 1.36 | 0.51 | 0.3 |
| CCc1c(C)nc(-n2nc(C)cc2NC(=O)CC(c2ccccc2)c2ccccc2)[nH]c1=O | -2.32 | -2.23 | -4.35 |
| NS(=O)(=O)c1ccc(CNc2ccc3ncc(-c4ccc(OC(F)(F)F)cc4)n3n2)cc1 | 4.71 | 4.62 | 4.53 |
| COc1ccc(CN2CCC(NCc3ccc(C(F)(F)F)cc3)CC2)cc1 | 19.2 | 14.1 | 14 |
| CC(=O)Nc1ccc(CN(Cc2cccc(OC(C)(C)C)c2)Cc2ccc3c(c2)OCCO3)cc1 | 4.55 | 2.67 | 6.39 |
| O=C(C=Cc1ccc(Cl)c(Cl)c1)NCCCCCN1CCC(CCNC(=O)c2ccc3c(c2)OCO3)CC1 | 5.94 | 5.12 | 5.57 |
| CCCCCCNC(=O)C(N)CCCC(N)C(=O)NCCCCCC (stereo not given) | 6.05 | 5.65 | 5.23 |
| COc1ccc(-c2cccc(NC(=O)c3cccc(Cl)c3)c2)cc1CN1CCN(C)CC1 | 11.2 | 12 | 7.77 |
| Nc1nc(N)c2cc(C#Cc3ccc(-c4ccccc4)cc3)ccc2n1 | 4.53 | 10.9 | 2.06 |
| Cn1nccc1C(=O)NCCNCc1ccc(-c2ccc(-c3nc4cc(C(F)(F)F)ccc4[nH]3)s2)cc1 | 0.47 | -0.52 | 0.87 |
| COc1cc(C(=O)NC2CCc3ccccc32)cc(Cl)c1OC (stereo not given) | -4.04 | -0.96 | -0.41 |
| CC1Cc2ccccc2N1S(=O)(=O)c1cc(OCC(F)(F)F)ccc1OCC(F)(F)F (stereo not given) | 4.69 | 3.54 | 3.67 |
| CCCCOc1cc(CNCCCCCCNCc2cc(OCCCC)cc3ccccc23)c2ccccc2c1 | 4.98 | 0.76 | -2.17 |
| O=S(=O)(Nc1cc2c(cc1OCCCN1CCCCC1)CCNCC2)c1ccc(-c2ccc(Cl)cc2)cc1 | 1.29 | -0.13 | -0.37 |
| Cc1ccccc1/N=C1\NC(=S)N(c2cccc(C(F)(F)F)c2)C12CCC(C(C)(C)C)CC2 (stereo not given) | 2.78 | 2.68 | 2.58 |
| COc1ccc2nccc([C@@H](O)CN3CCC(NCc4ccc5c(c4)N(C)C(=O)CO5)CC3)c2c1 | 0.27 | 0.25 | 0.03 |
| COc1ccc(NC(=O)c2cc(NC(=O)C3(N)CC3)c(=O)n(Cc3ccc(C(N)=O)cc3)c2)cc1 | 0.5 | 3.44 | 2.12 |
| OC(CNc1ccnc(Nc2ccccc2)n1)c1ccc(C(F)(F)F)cc1 (stereo not given) | 5.97 | 5.69 | 1.23 |
| COc1ccc(CN(C)CCOc2ccc(NC(=O)c3cccc4c(=O)c5cc(SC)ccc5[nH]c34)cc2)cc1OC | 10.2 | 8.45 | 3.5 |
| CCc1ccc(CN2CCC(NC(=O)c3ccc(-c4ccc(N(C)C)cc4)s3)CC2)cc1 | 2.04 | 1.82 | 6.05 |
| Fc1ccc2[nH]c(-c3cccc(-c4cccc(CN5CCN(c6cnccn6)CC5)c4)c3)nc2c1 | 7.08 | 5.74 | 4.27 |
| CC(C)[C@H](NC(=O)c1ccc(O)c(-c2ccc(Cl)c(Cl)c2)c1)C(=O)NCCN1CCOCC1 | 2.3 | 4.31 | 4.06 |
| Cc1nnc2c(NC(=O)NC3CCCC3)cc3ccc(-c4cccc(CN(C)C)c4)cc3n12 | 2.19 | 2.6 | 0.64 |
| O=C(/C=C/c1ccc(Cl)c(Cl)c1)NCCCCCN1CCCC(C(=O)Nc2ccc(F)c(Cl)c2)C1 (stereo not given) | 3.02 | 5.25 | 4.87 |
| O=C(Nc1cccc(CN2CCCN(Cc3cccnc3)CC2)c1)c1cc2ccccc2s1 | 4.38 | 4.77 | -1.53 |
| OCC1CCN(Cc2cccc(-c3cccc(-c4nc5cc(C(F)(F)F)ccc5[nH]4)c3)c2)CC1 | 2.74 | 0.35 | 0.14 |
| CS(=O)(=O)c1cccc2sc(N3CCN(C(=O)c4ccc([N+](=O)[O-])o4)CC3)nc12 | 35.6 | 23.7 | 3.97 |
| Nc1nc2c(ncn2COC2COP(=O)(O)OC2)c(=O)[nH]1 (stereo not given) | 12.2 | 12 | 12.3 |

| SMILES | inhibition [1] [%] | inhibition [2] [%] | inhibition [3] [%] |
| --- | --- | --- | --- |
| CCOc1ccc2nc3cc([N+](=O)[O-])ccc3c(N)c2c1 | 6.85 | 7.59 | 2.01 |
| O=[N+]([O-])c1ccccc1/C=N/Nc1ccnc2ccc(C(F)(F)F)cc12 | -0.59 | 2.42 | 0.08 |
| N=C1C=C(N)C(=O)c2ccccc21 | 89 | 100 | 94.2 |
| COc1c(CN2CCCC2)cccc1-c1cc2c(-c3ccc(C(=O)O)c(C(C)C)c3)ccnc2[nH]1 | 3 | 2.05 | 2.09 |
| CN(CCON1C(=N)N=C(N)NC1(C)C)c1ccccc1 | -0.49 | 0.33 | 0.35 |
| CC1CCCC(NCc2c(O)ccc3ccccc23)C1 (stereo not given) | 3.58 | 3.22 | 3.69 |
| CN1c2ccc([N+](=O)[O-])cc2C(C)(C)C12C=Cc1cc(Br)cc([N+](=O)[O-])c1O2 (stereo not given) | 2.03 | -0.39 | -0.71 |
| COc1ccc2oc(=O)c(C#N)c(O)c2c1 | -0.47 | -0.32 | 0.54 |
| N#Cc1ccc(-c2ccc(C(=O)NCCCCN3CCC(c4cn(CCO)c5ccccc45)CC3)cc2)cc1 | -0.57 | -0.13 | 0.2 |
| CCOC(=O)c1cc(C(=O)NCCCCN2CCC(c3ccc(CC)cc3OCC)CC2)ccc1-c1ccc(C(F)(F)F)cc1 | 10.1 | 8.59 | 3.34 |
| COc1ccc(OC)c(NC(=O)CSc2nc(-c3ccccc3Cl)ns2)c1 | 0.9 | 0.98 | -1.15 |
| Fc1cccc(Cn2ncc3cc(Nc4ncnc5sc(C#Cc6ncc[nH]6)cc45)ccc32)c1 | -0.74 | 1.74 | -0.29 |
| O=C(Nc1ccc(Cn2ncc(N3CCCNCC3)c(Cl)c2=O)cc1)Nc1ccc(C(F)(F)F)cc1 | 3.47 | 4.5 | -0.44 |
| c1cc(CN2CCCCC2)cc(-c2csc(-c3nc4ccccc4[nH]3)c2)c1 | 5.65 | 4.57 | 2.67 |
| Nc1nc(N)c2c(ccc3[nH]c(-c4ccccc4Cl)nc32)n1 | 77.1 | 69.7 | 61.8 |
| CC(C)C[C@H](NC(=O)c1ccc(OCCN2CCOCC2)cc1)C(=O)NC(/C=N/N1CCCC1=O)C(C)C (stereo not given in full) | 2.27 | 3.56 | 2.49 |
| COc1ccc2nc3cc(Cl)ccc3c(NCCc3ccccc3)c2c1 | 1.15 | 1.24 | -0.37 |
| CCOC(=O)C1CCN(CCCNC(=O)/C(=C/C=C/c2cc3cc(Cl)c(Cl)cc3[nH]2)OC)CC1 | -1.12 | 4.1 | 0.42 |
| CN(Cc1ccc(NC(=O)NC2CCN(C(=O)/C=C/c3ccc(Cl)c(Cl)c3)CC2)cc1)C1CCOCC1 | 1.63 | -3.08 | 3.44 |
| COc1ccc(-c2cc3ncn(CC(=O)N4CCN(c5cccc(OC)c5)CC4)c(=O)c3s2)cc1 | 2.19 | 3.48 | 2.45 |
| Cc1cc(-c2ccc(CNC3Cc4ccccc4C3)cc2)ccc1S(=O)(=O)NCCN1CCCC1 | 30.9 | 30.9 | 3.47 |
| O=C(Nc1ccc(-c2nc3ccccc3[nH]2)cc1)c1cnc(Cl)c(Cl)c1 | 0.44 | -0.34 | 2.62 |
| O=C(C=Cc1ccc(Cl)c(Cl)c1)NCCCCCN1CCC(CCCNC(=O)/C=C/c2ccccc2)CC1 | 3.12 | 2.68 | 1.62 |
| COc1ccc(NC(=O)CSc2nc(-c3ccccc3Cl)ns2)cc1OC | -0.51 | -0.5 | 2.58 |
| Cc1cc(=NN=CC=Cc2ccccc2)c2ccc(F)cc2[nH]1 | -1.45 | 2.91 | -0.62 |
| O=[N+]([O-])c1cccc(-c2nc3cc(C4=NC5CCCCC5N4)ccc3[nH]2)c1 (stereo not given) | 0.61 | 2.08 | 1.26 |
| COc1cc2nc(N3CCC(CNC(=O)c4cc(Br)c(Br)s4)CC3)nc(N)c2cc1OC | 9.57 | 9.82 | 6.92 |
